Out of some 360,000 compounds screened, about 11,000 (3.1%) were called active. About 4% were inconclusive and are not listed. Calls come from the whole dose curve; as a rule, active = well fitted inhibition curve with a large enough effect; inconclusive = small, poorly fitted or top-dose-only effect; inactive = no such curve, though single readings can be large or run the other way. The list comes from a sample in which actives are over-represented; it also holds similar structures and randomly drawn compounds.
Biological target: Schistosoma mansoni thioredoxin glutathione reductase (TGR) (UniProt Q962Y6)
Assay: qHTS Assay for the Inhibitors of Schistosoma Mansoni Peroxiredoxins; note: nearly all actives have a fitted effect of over 60% in size
Conditions: purified TGR, DTNB reduction, TNB absorbance 405 nm; series mostly up to 114 µM; activity change, negative = inhibition: at the top concentration
Outline: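 TGR 20 nM + NADPH 100 uM (dispensed conc.), cpd preinc 15 min RT; start with NADPH (500 uM addition) then DTNB (15 mM addition). Kinetic TNB absorbance, 405 nm filter. Four-parameter Hill fit across titration.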
% is set by controls: 0 for no effect and ±100 for the full control effect; potency is the fitted concentration of half-maximal effect.

Row | SMILES | activity change, negative = inhibition | Potency
1 | Cc1ccc(C)n1-c1nnc(N2CCC(C(=O)NCc3ccccc3Cl)CC2)s1 | -21.1% (inactive) | 
2 | Cc1c(Cl)cnc(NC(=O)COC(=O)c2ccc(S(=O)(=O)NCc3ccco3)cc2)c1Cl |  | 28.2 µM (active)
3 | CC(=O)c1ccc(NC(=O)CSc2nnc(NC(=O)Nc3ccccc3)s2)cc1 | 1.64% (inactive) | 
4 | CCCCn1c(SCc2ncc(-c3ccccc3)o2)nc2cc(S(N)(=O)=O)ccc21 |  | 20 µM (active)
5 | Cc1ccccc1OCCSc1nc2ccc(NC(=O)c3ccco3)cc2s1 | 4.23% (inactive) | 
6 | Cc1ccc(C(=O)Nc2ccccc2F)cc1S(=O)(=O)N1CCOCC1 | 1.51% (inactive) | 
7 | COc1ccccc1C(CNC(=O)c1cccc(NS(=O)(=O)c2ccc(Br)cc2)c1)N(C)C (stereo not given) | -18.1% (inactive) | 
8 | CCOC(=O)c1cc2c(=O)n3ccccc3nc2n(CC2CCCO2)c1=NC(=O)c1ccccc1Br (stereo not given) | 4.51% (inactive) | 
9 | CCOC(=O)c1c(SCC(=O)Nc2cccc(C)c2C)nc(=O)[nH]c1C | 18.3% (inactive) | 
10 | CCOC(=O)c1c(C)[nH]c(CCC(=O)NCCCN2CCN(c3cc(C)ccc3C)CC2)c1C | -6.6% (inactive) | 
11 | Cc1ccc(Cl)cc1NC(=O)CCS(=O)(=O)c1ccc(Br)s1 | -2.26% (inactive) | 
12 | Cc1nnc(NC(=O)CCCOc2ccccc2)s1 | 0.399% (inactive) | 
13 | COc1cc2c(cc1OC)C(COc1ccc(F)cc1)N(C(=O)c1ccccc1F)CC2 (stereo not given) | -1.72% (inactive) | 
14 | O=C1CC(N2CCN(c3ccc(F)cc3)CC2)C(=O)N1c1ccccc1 (stereo not given) |  | 50.1 µM (active)
15 | O=C(CSc1nnc(-c2c[nH]c3ccccc23)o1)c1ccccc1 | -1.66% (inactive) | 
16 | Cn1c(SCc2c(F)cccc2Cl)nnc1-c1cnccn1 | -5.1% (inactive) | 
17 | COCCN1C(=O)C(=O)/C(=C(/O)c2ccc(S(=O)(=O)N3CCOCC3)cc2)C1c1ccc(OC)c(OC)c1 (stereo not given) | -3.05% (inactive) | 
18 | O=C(c1cccc(S(=O)(=O)Nc2ccccc2Cl)c1)N1CCN(C(=O)c2ccco2)CC1 |  | 31.6 µM (active)
19 | CC(C)Cn1c(=O)c2ccccc2n2c(-c3cccc(Cl)c3)nnc12 | 2.27% (inactive) | 
20 | COc1ccccc1/C=C/C(=O)NC1CC2CCC1C2 (stereo not given) | -1.68% (inactive) | 

Row | SMILES | activity change, negative = inhibition | Potency
21 | COc1ccc(CCNC(=O)c2cn(C)c3ccc(S(=O)(=O)N(C)C4CCCCC4)cc3c2=O)cc1OC | 25.8% (inactive) | 
22 | CCS(=O)(=O)C1=NSC2=NC(=O)/C(=C\c3ccc(OS(=O)(=O)c4ccccc4)cc3)C(=N)N21 | -6.77% (inactive) | 
23 | O=S(=O)(NCC(c1ccco1)N1CCOCC1)c1cc(F)ccc1F (stereo not given) | -10% (inactive) | 
24 | CCOc1ccc(NC(=O)c2cc(S(=O)(=O)N3CCCC3)c[nH]2)cc1 | 1.37% (inactive) | 
25 | COc1ccc(CCN2C(=O)CC(N3CCC(C(N)=O)CC3)C2=O)cc1OC (stereo not given) |  | 3.16 µM (active)
26 | O=Cc1c(Nc2ccccc2Cl)nc2ccccn2c1=O |  | 10 µM (active)
27 | COc1ccc(OC)c(NC(=O)CSC2=Nc3ccccc3C3=NC(CC(=O)NCCc4ccccc4)C(=O)N23)c1 (stereo not given) | -2.58% (inactive) | 
28 | CCC1CCCCN1C(=O)Nc1cccc(NC(=O)N2CCCCC2CC)c1 (stereo not given) |  | 39.8 µM (active)
29 | CC(=O)N1CCCc2ccc(NS(=O)(=O)c3ccc(F)cc3F)cc21 | -1.51% (inactive) | 
30 | COc1ccc(Cl)cc1NC(=O)C(C)Sc1nc2c(c(=O)[nH]1)CCCC2 (stereo not given) | -7.09% (inactive) | 
31 | Cn1c(=O)c2c(SCC(=O)N3CCc4ccccc43)nc(-c3ccc(Cl)cc3)nc2n(C)c1=O | 0.229% (inactive) | 
32 | Cc1ccccc1-n1nc(C)c2cc(C(=O)NC3CC3)sc21 | -24.8% (inactive) | 
33 | CCC(=O)N1CCc2cc(Br)cc(S(=O)(=O)CCC(=O)NCCc3ccc(OC)c(OC)c3)c21 | 7.16% (inactive) | 
34 | O=C(Nc1ccccc1)O/N=C1\CCCCC1c1ccc([N+](=O)[O-])cc1[N+](=O)[O-] (stereo not given) | 8.17% (inactive) | 
35 | O=C(Cn1c(-c2cccs2)cc2ccccc21)NCCc1ccc(Cl)cc1 | -1.12% (inactive) | 
36 | CCC1=Nc2cc(C(=O)NCCCN3CCOCC3)ccc2Sc2ccc(Br)cc21 | 4.06% (inactive) | 
37 | CCc1cccc(C)c1NC(=O)COC(=O)CNC(=O)c1cccs1 | -1.2% (inactive) | 
38 | Cc1nnc(NC(=O)CSc2nc3c([nH]c4ccccc43)c(=O)n2-c2cccc(Cl)c2)s1 | -0.89% (inactive) | 
39 | O=C(CNS(=O)(=O)c1cccs1)N1CCN(c2ccccc2Cl)CC1 | -8.44% (inactive) | 
40 | O=C1C(=O)N(CCN2CCOCC2)C(c2cccc(Cl)c2)/C1=C(/O)c1ccc2c(c1)OCO2 (stereo not given) |  | 50.1 µM (active)

Row | SMILES | activity change, negative = inhibition | Potency
41 | CCOC(=O)CSc1ccccn1 | 2.94% (inactive) | 
42 | COc1ccc(CCNC(=O)c2cnc3sc(N4CCCCCC4)nn3c2=O)cc1OC | 0.303% (inactive) | 
43 | COC(=O)c1ccccc1NC(=S)NC(=O)c1ccccc1F |  | 22.4 µM (active)
44 | Cc1ccccc1CN1CCC(CNC(=O)c2c(C)oc3ncnc(N4CCCCC4)c23)CC1 | 9.84% (inactive) | 
45 | CCc1nnc(SCc2nc(-c3cccc(C)c3)oc2C)c2cc3sc(C)cc3n12 | 20.7% (inactive) | 
46 | CCc1ccc(NC(=O)NC(C)c2ccc3c(c2)OCO3)cc1 (stereo not given) | -3.56% (inactive) | 
47 | CN(C)CCCN(C(=O)c1ccc(S(=O)(=O)N2CCCc3ccccc32)cc1)c1nc2ccc(F)cc2s1 | -19.5% (inactive) | 
48 | CC(C)c1ccc(O)c(CN2CCN(c3ccccc3)CC2)c1 | 4.78% (inactive) | 
49 | COc1ccc(Br)c2c1C(=O)CC2 |  | 35.5 µM (active)
50 | COc1ccc2[nH]c(=O)c(CN(Cc3nnnn3CCc3ccccc3)CC3CCCO3)cc2c1 (stereo not given) | -3.1% (inactive) | 
51 | Cc1nn(-c2ccccc2)c(Cl)c1/C=C/C(=O)c1ccc(O)cc1 | -14.4% (inactive) | 
52 | Cc1ccc(C)c(S(=O)(=O)n2cnc3ccccc32)c1 | 5.84% (inactive) | 
53 | O=C1[C@@H]2C(c3cccnc3)=NO[C@@H]2C(=O)N1c1ccc(Cl)cc1Cl |  | 8.91 µM (active)
54 | CC(C)(C)OC(=O)N1CCC(c2c(C(=O)NCc3ccccn3)cnn2-c2ccc(F)cc2)CC1 | 25.3% (inactive) | 
55 | COc1ccc(CCN2C(=O)C3CC=C(C)CC3C2=O)cc1OC (stereo not given) | -4.3% (inactive) | 
56 | Cc1c2cnn(CC(=O)NCc3ccccn3)c(=O)c2c(C)n1Cc1ccc(Cl)cc1 |  | 44.7 µM (active)
57 | COc1ccc(CCNC(=O)Cn2c(=O)cc(C(F)(F)F)c3c(C)nn(C)c32)c(OC)c1 | 3.9% (inactive) | 
58 | Cc1ccc(S(=O)(=O)N2CCCc3cc(NS(=O)(=O)c4cc(C)ccc4C)ccc32)cc1 | 6.35% (inactive) | 
59 | CCOc1ccc(/C=C(\C#N)c2nc3ccccc3c(=O)[nH]2)cc1OC | 1.74% (inactive) | 
60 | O=c1[nH]c2cc(Br)ccc2n2cccc12 | -2.58% (inactive) | 
